In ChEMBL document CHEMBL1157539, “Thousands of chemical starting points for antimalarial lead identification” (Nature, 2010):

What follows are compounds tested on Plasmodium falciparum (assay: GSK_TCMDC: Inhibition of Plasmodium falciparum 3D7 in whole red blood cells, using parasite LDH activity as an index of growth. Test compounds present at 2uM).
Format: functional
Work on N#Cc1ccc(N/C(=N\c2ccc(-c3ccccc3)cc2)NCCc2c[nH]c3ccccc23)c(O)c1 yielded an Inhibition of 96%. Work on O=C(Cn1cnc2c(nnn2Cc2ccccc2F)c1=O)Nc1ccc2c(c1)OCCO2 yielded an Inhibition of 86%. For CN(C)CCCOc1ccc(CN2CC[C@H](NC(=O)c3ccc(Cl)c(Cl)c3)C2)c2ccccc12.O=C(O)C(F)(F)F, the Inhibition was 100%. c1ccc2oc(-c3cc4ccncc4cc3OC3CCNCC3)cc2c1 showed an Inhibition of 100%.

The compounds below were run on Plasmodium falciparum (assay: GSK_TCMDC: Inhibition of Plasmodium falciparum Dd2 in whole red blood cells, using parasite LDH activity as an index of growth. Test compounds present at 2uM).
Format: functional
With O=C(NCCc1ccc(Cl)c(Cl)c1)[C@@H]1CCCN1C(=O)c1ccc(O)c(-c2cccc(C(F)(F)F)c2)c1 the Inhibition was 82%. Cc1cc(N/N=C/c2ccccc2[N+](=O)[O-])c2ccccc2n1 was tested, and the Inhibition was 100%. CCCCCN1CCCC1CNS(=O)(=O)c1ccc(C(=O)Nc2ccc(C(F)(F)F)cc2)cc1.O=C(O)C(F)(F)F (centres undefined) showed an Inhibition of 0%. In the case of Cl.Cn1ncc2c3c(CCN4CCC(NCc5ccc6c(c5)NC(=O)CO6)CC4)c(Cl)cnc3ccc21, the Inhibition was 92%. With ON=C(c1nc2ccccc2[nH]1)c1nc2ccccc2[nH]1 the Inhibition was 68%. In the case of COc1ccc(C(=O)C2CCN(CCCCNC(=O)c3ccc(NC(=O)c4cc(Cl)cc(Cl)c4)cc3)CC2)cc1, the Inhibition was 84%. COc1cccc(CN2CCCN(Cc3cccc(NC(=O)c4cc5ccccc5s4)c3)CC2)c1.O=C(O)C(F)(F)F gave an Inhibition of 16%. For COc1ccc(Nc2cc(C)c3cc(NC(=O)c4ccncc4)ccc3n2)cc1, the Inhibition was 26%. Compound CC(C)(CNCCOc1ccc(Cl)cc1)c1nc(-c2ccnc(N)n2)c(-c2ccc(Cl)c(O)c2)[nH]1.Cl has an Inhibition of 19%. O=C(/C=C/c1ccc(Cl)c(Cl)c1)NCCCCCN1CCC(NC(=S)Nc2ccc(F)cc2F)CC1 showed an Inhibition of 18%. Compound CC(C)NC[C@@H](O)[C@H](Cc1ccccc1)NC(=O)c1cc2c3c(c1)c(C(C)C)cn3CCS(=O)(=O)N2C.O=CO has an Inhibition of 99%. For CC(=O)Nc1ccc(C(=O)Nc2cccc(-c3cccc(-c4nc5cccc(C)c5[nH]4)c3)c2)cn1, the Inhibition was 100%. In the case of CCCCN(CCCC)/C(=N/C(=N)Nc1ccc(Cl)cc1)NCCCCCCN/C(=N\C(=N)Nc1ccc(Cl)cc1)N(CCCC)CCCC, the Inhibition was 72%. Work on CCCN(CCC)CC(O)COc1ccccc1C(=O)Nc1ccccc1 (centres undefined) yielded an Inhibition of 95%. CN1CCC(N2CCN(Cc3ccc(-c4ccc(-c5nc6ccccc6[nH]5)s4)cc3)CC2)CC1.O=C(O)C(F)(F)F was tested, and the Inhibition was 100%. For N#Cc1cccc(C(=O)Nc2cccc(-c3ccc(C(=O)Nc4cccnc4)cc3)c2)c1, the Inhibition was 10%. Work on CC(=O)Nc1ccc(CN2Cc3ccc(NC(=O)Nc4ccc(Oc5ccccc5)cc4)cc3C2)s1 yielded an Inhibition of 25%. CCC(C)OC(=O)C1=C(C)NC2=C(C(=O)CC(c3ccc(OC)c(OC)c3)C2)C1c1ccc(C)o1 (centres undefined) showed an Inhibition of 82%. In the case of Cc1ccc2[nH]c(-c3ccc(C=CC(=O)NCc4ccc(Cl)c(Cl)c4)cc3)nc2c1, the Inhibition was 18%. Work on CCNc1cc(C(=O)N[C@@H](Cc2ccccc2)[C@H](O)CNCCC(C)c2ccccc2)cc(N2CCCC2=O)c1.O=C(O)C(F)(F)F (some centres undefined) yielded an Inhibition of 95%. In the case of CC1CCCN(c2ccc(NC(=O)c3cccs3)cc2[N+](=O)[O-])C1 (centres undefined), the Inhibition was 96%. Work on COC(=O)c1cccc(N2CCN(CCCNC(=O)/C(=C/C=C/c3cc4cc(Cl)c(Cl)cc4[nH]3)OC)CC2)c1.Cl yielded an Inhibition of 59%. With O=[N+]([O-])c1ccc(C2=NN(S(=O)(=O)c3c(Cl)cc(Cl)cc3Cl)CCCC2)cc1 the Inhibition was 98%. In the case of CCCN(C(=O)c1ccccc1C)c1nnc(-c2cccc(C)c2)s1, the Inhibition was 67%. COc1ccccc1-c1cccc(-c2cccc(NC(=O)c3ccc([N+](=O)[O-])o3)c2)n1 was tested, and the Inhibition was 59%. FC(F)(F)c1ccc2[nH]c(-c3ccc(-c4ccc(CNCCN5CCNCC5)cc4)cc3)nc2c1.O=C(O)C(F)(F)F gave an Inhibition of 74%. Compound O=C(NC1CC1)c1ccc(N2CCCC(COc3ccccc3F)C2)nc1 (centres undefined) has an Inhibition of 92%. For COc1ccc(Cl)cc1NC(=O)CN(C)C(=O)c1cnn(-c2ccccc2)n1, the Inhibition was 99%. For C(=C(c1cccs1)c1cccs1)c1ccc(CNC2CCN(Cc3ccccc3)CC2)cc1.Cl, the Inhibition was 21%. In the case of Cc1cccc(C)c1N1CCN(C2CCC(NC(=O)c3cc4ccccc4[nH]3)CC2)CC1 (centres undefined), the Inhibition was 64%. With COc1ccc(CCN(C)CCOc2ccc(NC(=O)COc3ccc4sc5ccccc5c(=O)c4c3)cc2)cc1OC the Inhibition was 91%. Compound Cc1[nH]c(C)c(-c2ccc(-c3ccc(C(F)F)cc3)nc2)c(=O)c1Cl has an Inhibition of 96%. CN1CC[C@@H](Oc2cc(NC(=O)Nc3ccc(Cl)c(C(F)(F)F)c3)ccc2Cl)C1 was tested, and the Inhibition was 68%. Work on N#Cc1cc(C(=O)Nc2ccccc2)c(N)nc1SCC(=O)Nc1ccc(Br)cc1 yielded an Inhibition of 66%. For CN1CCC(Oc2ccc(NC(=O)c3ccc4c(=O)n(Cc5ccccc5)cnc4c3)cc2Cl)CC1, the Inhibition was 20%. With O=C(C=Cc1ccc(Cl)c(Cl)c1)NCCCCCN1CCC(CCCNC(=O)c2ccc3c(c2)OCO3)CC1 the Inhibition was 64%. N#Cc1ccc(N/C(=N\c2ccc(-c3ccccc3)cc2)NCCc2c[nH]c3ccccc23)c(O)c1 gave an Inhibition of 75%. With O=C(Cn1cnc2c(nnn2Cc2ccccc2F)c1=O)Nc1ccc2c(c1)OCCO2 the Inhibition was 1%. Work on CN(C)CCCOc1ccc(CN2CC[C@H](NC(=O)c3ccc(Cl)c(Cl)c3)C2)c2ccccc12.O=C(O)C(F)(F)F yielded an Inhibition of 97%. For c1ccc2oc(-c3cc4ccncc4cc3OC3CCNCC3)cc2c1, the Inhibition was 96%.
